ATXN2 expr inh – ATXN2 expression inhibition. HEK-293 ATXN2-luciferase reporter, luminescence, 24 h. Potency, µM (titrated, usually from 57 µM), inactives show top-dose activity change, negative = inhibition, most hits filed as inhibitors. hit rate 0.72% among 360,000; note: % is set by controls: 0 for no effect and ±100 for the full control effect; nearly all actives have a fitted effect of over 55% in size
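ATXN2-luciferase reporter cells (luciferase flanked by upstream and downstream ATXN2 gene portions) were treated 24 h at 37 °C with compounds at up to 57 uM. SteadyGlo luminescence gave expression; GF-AFC fluorescence gave viability.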
TGFb SMAD3 inh – inhibitors of TGF-b signaling; HepG2 CAGA-GFP TGF-b/SMAD3 reporter, GFP fluorescence, 18 h; TGF-beta stimulated, 500 pg/mL final; Potency, µM (series often up to 46.1 µM), for the others: at the highest dose activity, negative = inhibition, most hits filed as inhibitors; hit rate 1.2% among 410,000; AID 588855; note: % is set by controls: 0 for no effect and ±100 for the full control effect; nearly all actives have a fitted effect of over 65% in size
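Using HEPG2 CAGA-GFP reporter cells at 1000 cells/well, we pinned test compounds, stimulated with recombinant TGF-beta (500 pg/mL final) and measured total well GFP after 18 h.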
KB-V1 MDR tox – kills drug-selected multidrug resistant KB-V1 cells. KB-V1 MDR cells viability, CellTiter-Glo, 72 h. Potency, µM (titrated, usually from 46.1 µM), hits mostly cytotoxic. hit rate 3.4% among 400,000. AID 1347076; note: % is set by controls: 0 for no effect and ±100 for the full control effect; nearly all actives have a fitted effect of over 60% in size
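Potencies derive from concentration-effect curves fitted to normalized luminescence (CellTiter-Glo) of KB-V1 cells treated for 72 h at 37 degrees C in phenol-red-free DMEM containing 10% FBS.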
KB-3-1 tox – kills parental KB-3-1 adenocarcinoma cells | KB-3-1 viability, CellTiter-Glo ATP luminescence, 72 h | Potency, µM (highest dose often 46.1 µM), hits mostly cytotoxic | hit rate 1.4% among 400,000 | AID 1347075; note: % is set by controls: 0 for no effect and ±100 for the full control effect; nearly all actives have a fitted effect of over 60% in size
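Luminescent ATP read-out (CellTiter-Glo) measures survival of drug-naive KB-3-1 cells after 72 h compound exposure at 37 °C. Titration series was screened from lowest to highest concentration, with DMSO vehicle plates as background controls.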
ATXN viability – viability counter-screen for ATXN expression inhibitors; Potency, µM (doses to about 56.7 µM), most hits filed as cytotoxic; S2 cells (HEK-293 line with an ATXN2-luciferase reporter) viability, CellTiter-Fluor protease fluorescence, 24 h; hit rate 0.49% among 400,000; AID 651635; note: nearly all actives have a fitted effect of over 40% in size
HepG2 tox-1 – HepG2 cytotoxicity, counter-screen for TGF-b inhibitors; HepG2 CAGA-GFP viability, ATP luminescence, 18 h; Potency, µM (titrated, usually from 46.1 µM), inactives show top-dose activity change, negative = cytotoxicity, usual class: cytotoxic; hit rate 0.76% among 410,000; AID 588856
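CellTiter-Glo luminescence gave cytotoxicity after 18 hours at 37 degrees C. The cells were HepG2 CAGA-GFP in 1% FBS DMEM, stimulated with 500 pg/mL TGF-beta after compound addition. %Activity was normalised to no-cell wells (complete cell-killing) and DMSO (no toxicity), and curves were fitted and classified.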
TGFb CAGA inh – TGF-b pathway inhibition, cherry-pick retest. shares compounds with TGFb SMAD3 inh. HepG2 CAGA-GFP TGF-b reporter, GFP fluorescence, 18 h; cells stimulated with TGF-beta, 500 pg/mL. Potency, µM (titrated, usually from 46.1 µM), without a hit: top-dose activity, negative = inhibition, actives largely listed as inhibitors. hit rate 63% among 1,600. AID 720534; note: % is set by controls: 0 for no effect and ±100 for the full control effect; nearly all actives have a fitted effect of over 65% in size
HepG2 tox-2 – HepG2 cytotoxicity, TGF-b inhibitor counterscreen; Potency, µM (highest dose often 46.1 µM), for inactives: at the top dose activity, negative = cytotoxicity, actives largely listed as inhibitors; hit rate 27% among 1,600; shares compounds with TGFb SMAD3 inh; AID 720535; HepG2 CAGA-GFP viability, ATP luminescence, 18 h; cells stimulated with TGF-beta, 500 pg/mL; note: % is set by controls: 0 for no effect and ±100 for the full control effect; nearly all actives have a fitted effect of over 70% in size
CCL64 TGFb inh – orthogonal confirmation of TGF-b inhibitors in CCL64 cells. AID 720536. hit rate 41% among 1,600. CCL64 CAGA-GFP reporter, TGF-b stimulated, GFP fluorescence, 18 h. shares compounds with TGFb SMAD3 inh. Potency, µM (top dose mostly 46.1 µM), inactives show at the highest dose activity, negative = inhibition, actives largely listed as inhibitors; note: nearly all actives have a fitted effect of over 65% in size
COP TGFb inh – validation of TGF-b inhibitors in HepG2 COP promoter reporter; AID 720537; HepG2 COP-GFP TGF-b reporter, GFP fluorescence, 18 h; cells stimulated by added recombinant TGF-beta; Potency, µM (titrated, usually from 46.1 µM), for inactives: at the highest dose activity, negative = inhibition, most hits filed as inhibitors; shares compounds with TGFb SMAD3 inh; hit rate 3% among 1,600; note: nearly all actives have a fitted effect of over 70% in size
Starred values were filed as active, the others as inactive; i = inactive; ? = inconclusive; · = no result shown. Sampled rows, rich in hits. Any-hit rate of the full collection: about 5.9%. Calls come from the whole dose curve; as a rule, active = well fitted curve in the direction sought with a large enough effect; inconclusive = small, poorly fitted or top-dose-only effect, or another doubt; inactive = no such curve, though single readings can be large; an effect the other way counts as inactive or inconclusive. Potency is the fitted concentration of half-maximal effect.

SMILES	ATXN2 expr inh	TGFb SMAD3 inh	KB-V1 MDR tox	KB-3-1 tox	ATXN viability	HepG2 tox-1	TGFb CAGA inh	HepG2 tox-2	CCL64 TGFb inh	COP TGFb inh
CC1CN(c2nc3ccccc3nc2SCC(=O)Nc2cccc(C(F)(F)F)c2)CC(C)O1 (stereo not drawn)	?	16µM*	i	23µM*	?	-32%	23µM*	?	?	29%
CC(=O)N1c2ccc(S(=O)(=O)N3CCC(C(=O)Nc4cccc(C(F)(F)F)c4)CC3)cc2CC1C (stereo not drawn)	?	11µM*	i	?	i	-19%	16µM*	?	-23%	-8%
CN(C)c1ccc(/C=C/c2ccnc3c(O)ccc(O)c23)cc1	·	-5%	i	i	·	-10%	·	·	·	·
O=C(COC(=O)c1c2c(nc3ccccc13)/C(=C\c1cccs1)CCC2)Nc1ccccc1	-23%	11µM*	2.3µM*	12µM*	i	-4%	?	?	?	39%
O=C(NC(=S)Nc1cccnc1)c1cccc(Br)c1	15%	-26%	i	i	i	2%	·	·	·	·
O=C(c1ccccc1)c1sc(Nc2ccc3c(c2)OCO3)nc1-c1ccccc1	?	?	?	?	·	4%	·	·	·	·
COc1cc(NC(=O)CCc2c(C)n(C)c3cc(-c4ccccc4C)nn3c2=O)cc(OC)c1OC	·	-36%	·	·	·	-32%	·	·	·	·
CCS(=O)(=O)c1ncc(Cl)c(C(=O)Nc2ccc(S(=O)(=O)N3CCC(C)CC3)cc2)n1	-23%	4.5µM*	10µM*	?	14µM*	1.8µM*	4.6µM*	4.6µM*	2.1µM*	9.2µM*
CCc1cccc2c(-c3ccccc3)nc(SCC(=O)Nc3ccc(OC)cc3)nc12	-11%	12%	i	i	i	-2%	·	·	·	·
CCCC(=O)Oc1c(Sc2ccc(C)cc2)c(C)nn1-c1ccccc1	·	-1%	·	·	·	-4%	·	·	·	·
COc1ccc(/C=N/n2cnc3c([nH]c4ccc(F)cc43)c2=O)cc1CN1CCCC1	·	7.1µM*	?	?	i	7.1µM*	16µM*	23µM*	23µM*	?
COc1cccc(=O)c2c(C)n(-c3ccc(C(=O)O)cc3)c(C)c12	15%	2%	i	i	i	5%	·	·	·	·
NC(=O)CC(NC(=O)c1ccc(Br)cc1)c1ccc(N2CCC(Cc3ccccc3)CC2)c([N+](=O)[O-])c1 (stereo not drawn)	-26%	10µM*	i	?	i	-31%	?	21µM*	?	-4%
COc1ccccc1CCC(=O)N(C)CC(=O)Nc1ccc(Cl)c(C(F)(F)F)c1	-8%	11µM*	?	?	i	-9%	?	-20%	?	-1%
O=S(Cc1ccc(Br)cc1)Cc1nnc(SCc2ccc(Br)cc2)n1-c1ccccc1 (stereo not drawn)	-35%	8.9µM*	2.9µM*	16µM*	i	-41%	21µM*	?	?	44%
O=C(Nc1ccc(Cl)cc1)N(Cc1nc2ccccc2c(=O)[nH]1)Cc1cccs1	-20%	10µM*	?	i	?	8%	21µM*	?	?	38%
O=C(O)c1ccccc1NC(c1ccccc1)c1ccc2cccnc2c1O (stereo not drawn)	?	8.9µM*	?	?	?	-20%	6.5µM*	?	15µM*	-24%
COc1ccc(-c2noc(-c3ccc(NC4CCCC4)c([N+](=O)[O-])c3)n2)cc1	8%	?	i	i	i	0%	·	·	·	·
CC(C)c1ccccc1OCC(=O)NC1CCCc2ccccc21 (stereo not drawn)	-26%	16µM*	?	i	i	-8%	18µM*	?	?	11%
CCC(C(=O)Oc1c(C(C)C)cccc1C(C)C)c1ccccc1 (stereo not drawn)	0%	?	i	i	i	-11%	?	9%	21µM*	-14%
Cc1cc(C)c2cccc(N)c2n1	1%	0%	i	i	i	-1%	·	·	·	·
CCCc1cc(C(=O)Nc2c(C)nn(Cc3ccc(Cl)c(Cl)c3)c2C)no1	?	?	?	?	?	-33%	·	·	·	·
COc1ccc(C(NC(=O)C(C)C)c2ccc3cccnc3c2O)cc1 (stereo not drawn)	3.2µM*	4.5µM*	?	i	i	-38%	-13%	?	7.3µM*	35%
O=C(c1ccc2c(c1)N(Cc1ccc(Cl)cc1)C(=O)c1ccccc1S2(=O)=O)N1CCCCCC1	?	-2%	?	?	i	-1%	·	·	·	·
O=C(NCC(c1cccnc1)N1CCN(c2ccc(F)cc2)CC1)OCc1ccccc1 (stereo not drawn)	-19%	?	?	i	i	-1%	·	·	·	·
COc1ccc(-c2csc(NC(=O)c3ccccc3NS(=O)(=O)c3ccc(C)cc3)n2)cc1	?	3.5µM*	2.3µM*	2.6µM*	i	-44%	6.5µM*	9.2µM*	5.2µM*	46%
